Source: PubChem (National Center for Advancing Translational Sciences (NCATS))
TDP1 cell CPT: DT40-hTDP1 cell growth loss with CPT. chicken DT40 Tdp1-/-;hTDP1 cells + 20 nM CPT, ATP luminescence, 48 h. Potency, µM (doses to about 46.2 µM), hits mostly inhibitors. 12% of 420,000 active; note: nearly all actives have a fitted effect of over 55% in size
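Cell growth measured by CellTiter-Glo luminescence after a minimum 48 h, 37 C compound exposure with 20 nM CPT in Tdp1-knockout DT40 cells stably expressing hTDP1, seeded 400/well; qHTS titration format.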
DT40 TDP1 no CPT: qHTS for Inhibitors of human tyrosyl-DNA phosphodiesterase 1 (TDP1): qHTS in cells in absence of CPT | DT40 Tdp1-/- hTDP1 cells, no CPT, ATP luminescence, 48 h | Potency, µM (highest dose often 46.2 µM), most hits filed as inhibitors | 15% of 420,000 active; note: nearly all actives have a fitted effect of over 55% in size
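A cellular qHTS used chicken DT40 cells lacking endogenous Tdp1 but carrying stably transfected human TDP1. Compounds were applied without camptothecin, and cell growth kinetics were judged by ATP-dependent luminescence after ≥48 hr.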
IL-1B inflam inh: inhibitors of inflammasome signaling (IL-1 beta secretion). 4.7% of 360,000 active. THP-1 LPS/ATP IL-1B secretion, AlphaLISA, 16 h; hits give low values. AID 743279. activity change, % at 57.5 µM; in the data active = activity change below about -50%; inconclusive = mostly about -30% to -49%
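THP-1 cells pretreated 1 hr with compounds (up to 57.5 uM final), then stimulated with LPS (250 ng/mL final) plus ATP (1.25 mM final); secreted IL-1B measured by AlphaLISA after 16 hr, decreased signal indicating inhibition.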
Chronic BCR inh: inhibitors of chronic active B-cell receptor signaling; AID 493014; 0.05% of 340,000 active; Potency, µM (titrated, usually from 46.1 µM), most hits filed as inhibitors; ABC-DLBCL IkBa-CBG/CBR reporter, luminescence ratio, 4 h; active = well fitted inhibition curve with a large enough effect in the signal ratio, with a control signal flat, not every such curve was filed as active; inconclusive = small, poorly fitted or top-dose-only effect, or effect the other way, or a change in a side signal; the % refers to the signal ratio
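Cell line TMD8 (human ABC DLBCL), stably expressing tet-inducible CBG68-IkBa fusion and CBR; IMDM/0.5% FBS; cpd up to 46 uM; dox induction, 4 h, 37C/5% CO2; dual luminescence; green/red ratio; MG132 control.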
SW480 rereplic: induces DNA re-replication in SW480 colon adenocarcinoma cells; SW480 DNA re-replication, Hoechst DNA content imaging, 48 h; Potency, µM (doses to about 46.1 µM), actives largely listed as activators; 1.8% of 340,000 active; note: nearly all actives have a fitted effect of over 55% in size
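Cells (250 per well) received 23 nL compound or DMSO by pin tool and were kept 48 hr at 37 C, 5% CO2. Nuclei were then stained with Hoechst for 40 min and scanned for DNA content.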
MCF10A rerep: DNA re-replication induction in MCF 10a cells; MCF 10A DNA re-replication, Hoechst nuclear intensity, 48 h; Potency, µM (doses to about 46.1 µM), hits mostly activators; 2.9% of 350,000 active; note: nearly all actives have a fitted effect of over 50% in size
Hits are given with their value; n = inactive; u = inconclusive; x = not tested or not shown; [ ] = another dose, or the depositor's remark. Only some compounds are listed: those with a hit (about 19% of all), similar ones and a draw of the others. Unless noted, calls come from the whole dose curve; as a rule, active = well fitted curve in the direction sought with a large enough effect; inconclusive = small, poorly fitted or top-dose-only effect, or another doubt; inactive = no such curve, though single readings can be large; an effect the other way counts as inactive or inconclusive.

SMILES	TDP1 cell CPT	DT40 TDP1 no CPT	IL-1B inflam inh	Chronic BCR inh	SW480 rereplic	MCF10A rerep
CCCCn1c(-c2ccc(F)c(F)c2)nc2cc3[nH]c(=O)c(C(C)C)nc3cc21	21µM	21µM	n	u	n	23µM
CC(=O)Nc1ccc(NC(=O)CSc2nc(N)c(NC(=O)c3ccco3)c(=O)[nH]2)cc1	u	u	n	n	n	n
CC1=NNC(=O)C1CC(=O)N/N=C/C(Br)=C/c1ccccc1 (centres undefined)	20.6µM	20.6µM	n	u	n	n
COCC(=O)N1CCC(Oc2ccc(C(=O)NC(C)c3csc(C)n3)cc2)CC1 (centres undefined)	n	n	n	n	u	n
N#CC1=C(N)Oc2n[nH]c(-c3cccnc3)c2C1c1ccc([N+](=O)[O-])o1 (centres undefined)	3.7µM	2.9µM	-97	u	u	u
O=C1NC(=O)C(c2ccccc2)N1 (centres undefined)	n	n	n	x	n	n
COc1ccc([C@@H]2CC=C(C(=O)O)[C@H](c3ccc(C(C)(C)C)cc3)N2S(=O)(=O)c2ccc(C)cc2)cc1OC	u	15µM	n	n	u	u
Cc1ccc(C(=O)NCN2CCN(c3ccccc3)CC2)cc1	n	n	n	u	n	n
COc1ccccc1NC(=O)c1sc(-c2ccc(Cl)cc2)cc1N	u	18.4µM	x	x	x	x
C=CCn1c(SCC(=O)NCC2CCCO2)nc2scc(-c3ccc(OC)cc3)c2c1=O (centres undefined)	u	u	n	n	n	n
Cc1ccc(Cl)cc1-c1cc(C(=O)NCc2ccccc2)[nH]n1	n	n	x	x	x	x
OC(COc1ccc(CNCCc2ccccc2F)cc1)CN1CCCCC1 (centres undefined)	u	u	u	n	u	18µM
CC(=O)Nc1ccc(C=NNc2ccc([N+](=O)[O-])cc2S(=O)(=O)Nc2ccccc2C(=O)O)cc1	n	n	n	n	n	21µM
CCOC(=O)C1C(=O)C=C(Nc2ccccc2F)CC1c1ccccc1 (centres undefined)	n	u	n	n	n	n
CCC1CN(CC(=O)NCc2n[nH]c3c2CCCCC3)Cc2cc(OC)ccc2O1 (centres undefined)	n[9.04 µM]	u	x	x	x	x
CCOC(=O)C1=CN(Cc2ccco2)S(=O)(=O)N(C)C1c1ccc2ccccc2c1 (centres undefined)	21µM	u	u	u	n	u
O=S(=O)(N/N=C\c1ccc(-c2ccccc2Cl)o1)c1ccccc1	11.2µM	11.2µM	n	n	u	u
CCNc1ncc2nc(-c3ccc(F)cc3)c(=O)n(C)c2n1	u	n	x	x	x	x
CN1CCC(=O)N([C@H](COc2ccccc2)Cc2ccccc2)CC1	n	n	n	n	n	n
COc1ccc(C(=O)N/C(=C\c2cn(S(=O)(=O)N(C)C)c3ccccc23)C(=O)N2CCCC2)cc1	u	n	n	x	x	x
COc1cc(/C=N/NC(=O)c2cc(-c3cccn3C)n[nH]2)cc(OC)c1OC	21µM	21µM	-85	u	n	n
CCN(Cc1cc2ccccc2[nH]c1=O)C(=O)c1cccc([N+](=O)[O-])c1	n	n	n	n	n	n
COc1ccc(C)cc1N(CC(=O)Nc1cccc(N(C)S(C)(=O)=O)c1)S(C)(=O)=O	21µM	u	n	n	n	n
CN(C)CC(CCCCC(CN(C)C)C(=O)c1ccccc1)C(=O)c1ccccc1 (centres undefined)	5.8µM	5.8µM	-72	u	10µM	u
Cc1ccc(-n2c(C)cc(/C=N/NC(=O)c3ccncc3)c2C)cc1C	u	u	n	n	n	n
SMILES	TDP1 cell CPT	DT40 TDP1 no CPT	IL-1B inflam inh	Chronic BCR inh	SW480 rereplic	MCF10A rerep
COc1ccc(N/C=C/c2nc(SC)nnc2C)cc1	u	u	n	n	15µM	u
CCOc1ccc(NC(=O)CN(C)C(=O)C2CCN(C(=O)c3ccc(Cl)cc3)CC2)cc1OCC	n	n	-51	n	n	n
Oc1ccccc1-c1nnc(COc2ccc(Cl)cc2Cl)o1	20.6µM	u	n	u	n	n
O=C(CN1C2CCCC1CC(NC(=O)C1CCCCC1)C2)Nc1ccccc1 (centres undefined)	15µM	u	n	n	n	n
Cc1cc(C)c(NC(=O)CSc2nc3ccccc3nc2N2CCCCC2)c(C)c1	7.3µM	15µM	x	x	x	x
CCCS(=O)(=O)NC(=O)C1(C)CCCN(C(=O)COCc2ccccc2)C1 (centres undefined)	n	n	n	x	x	x
Cc1ccc(CNC(=O)CN2C(=O)CSc3ccc(S(=O)(=O)N4CCCC4)cc32)cc1	n	u	x	x	x	x
C[C@@H](C(=O)NCC1CC1)[C@H]1C[C@]1(C)[C@H](NC(=O)OCc1ccccc1)c1ccccc1	26µM	u	n	n	n	n
CCOC(=O)C1(Cc2ccccc2)CCN(Cc2ccc(COC)o2)CC1	11.6µM	u	n	u	n	n
CCCC(=O)NC(c1ccc(Cl)cc1Cl)c1ccc2cccnc2c1O (centres undefined)	4.1µM	4.6µM	n	n	0.65µM	u
CSc1cccc(NC(=O)CNC(=O)C2CCCCC2)c1	n	n	n	n	n	n
COc1ccccc1CN1CC(C(=O)NCc2ncccc2C)CCC1=O (centres undefined)	n	n	n	n	n	n
CCOC(=O)CCC1(C(=O)OC)C(=O)CCCCCC=C1C(=O)OC (centres undefined)	n	n	-51.1	x	x	x
O=C(CN(c1ccc(Cl)c(C(F)(F)F)c1)S(=O)(=O)c1ccccc1)Nc1cccnc1	u	7.3µM	x	x	x	x
C/C(Nc1ccc(Cl)c(Cl)c1)=C1/CCOC1=O	n	u	n	x	x	x
O=C(NC1CCN(C(=O)c2cccs2)CC1)c1ccccc1	n	n	n	n	n	n
CC(=O)Nc1ncc(N=Nc2cccc(C(F)(F)F)c2)s1	n	u	n	n	n	n
CCOc1ccc(CN(C)CC(=O)Nc2ccc3c(c2)CCC3)cc1OC	u	16µM	n	n	n	n[9.22 µM]
Cc1onc(-c2ccccc2Cl)c1C(=O)Nc1ccc(-c2nnc3n2CCCCC3)cc1	u	u	n	n	n	n
O=C(NC1=NCCS1)c1cc(-c2cccs2)nc2ccccc12	n	n	-64	u	n	n
COCCCN1CC(=O)N2C(c3ccccc3)c3[nH]c4ccccc4c3C[C@H]2C1=O (some centres undefined)	n	n	n	n	n	n
CC1CCN(CCCNC(=O)c2cc(Sc3ccc(F)cc3)nc3ccccc23)CC1	23µM	u	x	u	x	x
CCOC(=O)c1c(-c2ccccc2)cn2c(C)cc(C)nc12	n	n	n	u	n	n
CCCCNC(=O)C1CC(c2ccc(C(F)(F)F)cc2)=NO1 (centres undefined)	18.4µM	9.2µM	n	n	u	n
COc1cccc(NC(=O)NNC(=O)CCc2ccc(O)c(O)c2)c1	n	n	n	n	n	n
O=S1(=O)CCC(NC(=S)Nc2ccccc2)C1 (centres undefined)	n	n	x	n	4.1µM	n
CCc1ccccc1NC(=O)Cn1nnc(-c2nc(-c3ccncc3)no2)c1N	n	n	x	x	x	x
